The numbers were not newly measured in PubChem BioAssay AID977611, which cites them from elsewhere.

The campaign covered roughly 3,900 compounds. About 3,900 (100%) were called active. Cut-off not given; nearly all actives show Kd up to about 4200 µM. The set was probably picked from earlier hits. The list shows a part of the results. *1 amine or outer side, *2 acyl side, *3 side chain or, on linkers, in order; H or OH if unused. Where a SMILES comes first, the peptide text is derived from it. Square brackets hold non-standard residues; d marks the D form. Peptide text beside a SMILES is read from it. [ ]: non-standard residue; d: D form. The star is where a group is joined. Thr(P(OH)3+) = C[C@@H](O[P+](O)(O)O)[C@H](N)C(=O)O; Orn(CH(NH2)2) = NC(N)NCCC[C@H](N)C(=O)O; Lys(Me2) = CN(C)CCCC[C@H](N)C(=O)O; Suc = O=C(CCC(=O)[*:2])[*:1]; Bz = O=C(c1ccccc1)*

The nature of the data set: PubChem AID 977611. The conditions noted are these: PDB protein-ligand complexes, literature Kd.

Usually Kd stands for the concentration at which binding is half-saturated. Consider `C[C@H](N)C(=O)N[C@@H](CCCNC(N)N)C(=O)N[C@H](C(=O)N[C@@H](CCCCN(C)C)C(=O)N[C@@H](CCC(N)=O)C(=O)N[C@H](C(=O)N[C@@H](C)C(=O)N[C@@H](CCCNC(N)N)C(=O)N[C@@H](CCCCN(C)C)C(=O)N[C@@H](CO)C(=O)N[C@H](C(=O)NCC(=O)NCC(=O)N[C@@H](CCCCN)C(=O)N[C@@H](C)C(=O)N1CCC[C@H]1C(=O)NCC(=O)NCC(=O)O)[C@@H](C)O)[C@@H](C)O)[C@@H](C)O`, for which the Kd (protein: heterochromatin protein 1 (HP1), PDB entry 1guw) is 1.9 µM (active).
Turning to `C[C@H](NC(=O)[C@@H](NC(=O)CNC(=O)[C@@H]1CCCN1C(=O)[C@@H]1CCCN1C(=O)[C@H](C)NC(=O)[C@H](CCCCN)NC(=O)[C@@H](N)CCC(N)=O)[C@@H](C)O)C(=O)N[C@@H](CCCNC(N)N)C(=O)N[C@@H](CCCNC(N)N)C(=O)N[C@@H](CCCCN)C(=O)N[C@@H](CCCNC(N)N)C(=O)N[C@@H](CCCCN)C(=O)O` (H-QKAPPGTA[Orn(CH(NH2)2)][Orn(CH(NH2)2)]K[Orn(CH(NH2)2)]K-OH), the Kd (protein: A. thaliana cpSRP43 Delta CD3, PDB entry 3ui2) is 0.43 µM (active).
`CC(C)[C@H](NC(=O)[C@@H]1CCCN1C(=O)[C@@H](N)Cc1ccc(O)cc1)C(=O)N[C@@H](CCCCN)C(=O)N[C@@H](CCCCN)C(=O)N[C@@H](CCCCN)C(=O)N[C@@H](C)C(=O)N[C@@H](CCCNC(N)N)C(=O)N[C@@H](CCCCN(C)C)C(=O)N[C@@H](CO)C(=O)N[C@@H](C)C(=O)NCC(=O)O` (H-YPVKKKA[Orn(CH(NH2)2)][Lys(Me2)]SAG-OH): where the note is “protein: Human Chromobox Homolog 3 (CBX3), PDB entry 3tzd”, the dissociation constant (Kd) was 52 µM (active).
For the compound H-DPGEGPST-OH, the Kd (protein: Ubiquitin carboxyl-terminal hydrolase 7(USP7), PDB entry 1yy6) was 0.86 µM (active).
`O=C1C=C(O)C(=O)C=C1O`: the dissociation constant (Kd) (protein: 5-chloro-2-hydroxyhydroquinone dehydrochlorinase (TftG), PDB entry 4lbp) is 11.4 µM (active).
In the case of `CNS(=O)(=O)Nc1nccc(Cc2c(C)c3ccc(Oc4ncccn4)cc3oc2=O)c1F`, under “protein: Dual specificity mitogen-activated protein kinase kinase 1, Human MEK1 kinase, PDB entry 3wig”, the dissociation constant (Kd) is 0.0023 µM (active).
With `CC(C)C[C@H](NC(=O)[C@@H](NC(=O)CNC(=O)c1ccccc1)C(C)C)C(=O)N[C@@H](CCCCN)C(=O)N[C@@H](CCC(=O)O)C(=O)N[C@@H](Cc1ccc(O)cc1)C(=O)NCC(=O)N[C@H](C(=O)O)C(C)C` (Bz-GVLKEYGV-OH), the dissociation constant (Kd) was 0.7 µM (active) (protein: NAD-DEPENDENT PROTEIN DEACYLASE SIRTUIN-5, MITOCHONDRIAL zebrafish Sirtuin 5, PDB entry 4utr); 8.2 µM (active) (protein: NAD-DEPENDENT PROTEIN DEACYLASE SIRTUIN-5, MITOCHONDRIAL zebrafish Sirtuin 5, PDB entry 4utv); 5.78 µM (active) (protein: NAD-DEPENDENT PROTEIN DEACYLASE SIRTUIN-5, MITOCHONDRIAL zebrafish Sirtuin 5, PDB entry 4utx); 0.83 µM (active) (protein: NAD-DEPENDENT PROTEIN DEACYLASE SIRTUIN-5, MITOCHONDRIAL zebrafish Sirtuin 5, PDB entry 4uu7); 0.29 µM (active) (protein: NAD-DEPENDENT PROTEIN DEACYLASE SIRTUIN-5, MITOCHONDRIAL zebrafish Sirtuin 5, PDB entry 4uu8); 5.78 µM (active) (protein: NAD-DEPENDENT PROTEIN DEACYLASE SIRTUIN-5, MITOCHONDRIAL zebrafish Sirtuin 5, PDB entry 4uua).
Take `CC(C)C[C@H](NC(=O)[C@@H](NC(=O)CNC(=O)c1ccccc1)C(C)C)C(=O)N[C@@H](CCCCNC(=O)CCC(=O)O)C(=O)N[C@@H](CCC(=O)O)C(=O)N[C@@H](Cc1ccc(O)cc1)C(=O)NCC(=O)N[C@H](C(=O)O)C(C)C` (Bz-GVLK(Suc)EYGV-OH): the dissociation constant (Kd) (protein: NAD-DEPENDENT PROTEIN DEACYLASE SIRTUIN-5, MITOCHONDRIAL zebrafish Sirtuin 5, PDB entry 4utn) is 0.71 µM (active).
For the compound `CC(=O)n1ccc2nc3ccc(Cl)cc3c-2c1`, where the note is “protein: Bromodomain adjacent to zinc finger domain protein 2B BAZ2B Bromodomain, PDB entry 4nra”, the dissociation constant (Kd) was 65 µM (active).
Consider `c1ccc(-c2nsc(N3CCCNCC3)n2)cc1`, for which the Kd (protein: INTEGRASE, PDB entry 4ah9) is 3500 µM (active).
On to `Cc1ccc(C(=O)N(CCCN)[C@@H](C2=C(Cc3ccccc3)C(O)c3ccc(Cl)cc3O2)C(C)C)cc1` (some centres not stated), for which the dissociation constant Kd (protein: KINESIN-LIKE PROTEIN KIF11, PDB entry 4bxn) was 0.01 µM (active).
With `O[C@@H](CC1c2ccccc2Sc2ccccc21)CN1CCCC1`, the dissociation constant (Kd) (protein: Renin, PDB entry 4gj8) was 500 µM (active).
`Cc1ncc2c(n1)N(C)C(=O)C(=N)C2`: the Kd (protein: Caspase-6, PDB entry 4n5d) is 607 µM (active).
For the compound `CC[C@H](C)[C@H](NC(=O)[C@H](CC(C)C)NC(=O)[C@H](Cc1c[nH]cn1)NC(=O)[C@H](CC(=O)O)NC(=O)[C@H](CC(=O)O)NC(=O)[C@H](CCC(=O)O)NC(=O)[C@H](CC(=O)O)NC(=O)[C@@H](NC(=O)[C@H](CC(=O)O)NC(=O)[C@@H](N)CCC(=O)O)[C@@H](C)O[P+](O)(O)O)C(=O)N[C@@H](Cc1ccc(O)cc1)C(=O)N[C@@H](CC(C)C)C(=O)N[C@@H](CCC(=O)O)C(=O)N[C@@H](CCC(=O)O)C(=O)N[C@H](C(=O)N[C@@H](CC(C)C)C(=O)N[C@H](C(=O)N[C@@H](CCCNC(N)N)C(=O)N[C@H](C(=O)O)C(C)C)C(C)C)[C@@H](C)CC` (H-ED[Thr(P(OH)3+)]DEDDHLIYLEEILV[Orn(CH(NH2)2)]V-OH), the Kd (protein: C-terminal domain of human RAP74, PDB entry 2k7l) was 0.7 µM (active).
Regarding `CC[C@H](C)[C@H](NC(=O)CNC(=O)[C@H](CCC(=O)O)NC(=O)CNC(=O)[C@H](CCC(=O)O)NC(=O)[C@H](CCC(=O)O)NC(=O)[C@H](CC(C)C)NC(=O)CNC(=O)[C@H](Cc1ccccc1)NC(=O)[C@H](Cc1c[nH]cn1)NC(=O)[C@H](Cc1ccc(O)cc1)NC(=O)[C@H](CC(=O)O)NC(=O)[C@@H](N)CC(C)C)C(=O)N[C@@H](CCCNC(N)N)C(=O)N[C@@H](CC(=O)O)C(=O)N[C@@H](CC(C)C)C(=O)N[C@@H](Cc1ccccc1)C(=O)N[C@H](C)CC(=O)O`, under “protein: The human retinoblastoma tumor suppressor protein (pRb), PDB entry 1o9k”, the Kd was 0.34 µM (active).
On to `Nc1nc(-c2ccc(C(F)(F)F)cc2)cc(N2CCOCC2)n1`, for which, under “protein: Acetylcholine-binding protein AChBP, PDB entry 4qab”, the Kd is 0.0002 µM (active).
On to `CC1CCN(c2cc(-c3ccc(C(F)(F)F)cc3)nc(N)n2)CC1`, for which the Kd (protein: Acetylcholine-binding protein AChBP, PDB entry 4qac) was 0.0004 µM (active).
